These results are taken from PubChem BioAssay.

The source made the active and inactive calls.

Test system in the first assay: not listed separately
As to the kind of experiment: budding yeast growth modifiers under rapamycin – strain BY4716, OD600, 96 h, primary screen (AID 1091). Note: test concentration not given here. Particulars: S. cerevisiae BY4716 + rapamycin, higher = more signal, called active from +8 up or from −8 down.
As to `CC1=C2[C@@H](CCc3ccccc3)OB(O)C[C@@H]2[C@@H]2C(=O)N(Cc3ccccc3)C(=O)[C@@H]2C1`, the z-score was -0.993 (inactive).

`CCOC(=O)C[C@H]1[C@H](OC(=O)Cc2ccc3c(c2)OCO3)[C@@H](NC(=O)C2CCCCC2)c2cc(OCCCO)ccc2N1C(=O)c1ccccc1`: the z-score was 0.36 (inactive).

Take `COCCCNC(=O)[C@@]1(CCC(=O)OC(C)(C)C)N=C(c2ccc(OCCCO)cc2)O[C@H]1c1ccccc1N=[N+]=[N-]`: the z-score is -0.875 (inactive).

Take `[N-]=[N+]=Nc1ccccc1C[C@]1(C(=O)NCC(O)CO)COC(c2ccc(OCCCO)cc2)=N1` (stereo partly drawn): the z-score was 0.69 (inactive).

`CCCC[C@@H](O)C1=C(COC)C[C@H]2C(=O)N(C)C(=O)[C@H]2[C@H]1CO`: the z-score is -1.21 (inactive).

Regarding `CCCCCCc1nc(Cc2cc(OC)c(OC)c(OC)c2)cc2c1[Si](C(C)C)(C(C)C)OC2`, the z-score is 0.0907 (inactive).

In a further assay the target is Torsin-1A-interacting protein 2 (Homo sapiens) (UniProt Q8NFQ8). As to the kind of experiment: small molecules binding lysate-expressed LULL1 – cell lysate, human LULL1 lysate, 635/667 nm fluorescence, primary screen (AID 1092).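 Note: probe is lysate of COS7 cells overexpressing human LULL1; score merges per-feature 667 nm fluorescence with signal-to-noise.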 Particulars: small-molecule microarray, hLULL1 lysate binding, 635 nm fluorescence; higher = more signal.
Chain of Torsin-1A-interacting protein 2 (Homo sapiens) (Q8NFQ8 whole entry, looked up): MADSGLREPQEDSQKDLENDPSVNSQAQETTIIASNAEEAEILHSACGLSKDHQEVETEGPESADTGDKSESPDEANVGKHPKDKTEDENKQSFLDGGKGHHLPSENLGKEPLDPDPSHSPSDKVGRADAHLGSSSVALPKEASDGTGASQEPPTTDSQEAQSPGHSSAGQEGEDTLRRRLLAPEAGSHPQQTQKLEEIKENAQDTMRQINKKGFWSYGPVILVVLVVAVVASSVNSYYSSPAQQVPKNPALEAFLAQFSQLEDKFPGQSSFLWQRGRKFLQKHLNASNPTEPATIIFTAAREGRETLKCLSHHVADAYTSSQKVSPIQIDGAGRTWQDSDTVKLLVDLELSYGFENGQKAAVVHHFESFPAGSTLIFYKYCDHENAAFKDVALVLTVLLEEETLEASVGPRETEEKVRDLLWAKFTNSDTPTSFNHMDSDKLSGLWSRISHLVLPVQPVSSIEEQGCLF
With `N#Cc1ccc(NN2C(C(O)c3ccc(Br)cc3)C=CC3C(=O)N(c4ccccc4)C(=O)C32)cc1` (stereo not drawn), the composite z-score is 2.99.

Turning to `CC1CC/C=C\[C@H]2OC34C=CCN(c5ccc(Cl)cc5)C(=O)[C@H]3N(C(C)CO)C(=O)[C@]4(C)C2C(=O)O1` (stereo partly drawn), the composite z-score was -1.05.

`CO[C@H]1O[C@H](CO)[C@@H](OC(=O)Nc2ccc(Br)cc2)[C@@H]2OC(=O)[C@@H](Cc3ccccc3)C/C=C/C[C@H](Cc3ccccc3)C(=O)O[C@@H]12` had a composite z-score of 2.01.

As to `CCOC(=O)C[C@H]1[C@H](OC(=O)c2cc3ccccc3oc2=O)[C@@H](NC(=O)c2ccccc2)c2cc(OCCCO)ccc2N1C(=O)c1ccccc1`, the composite z-score is -0.098.

Turning to `O=C1OCCC=C[C@H]2OC34C=CCN(c5ccc6ccccc6c5)C(=O)[C@H]3N(CCCO)C(=O)[C@@H]4C12` (stereo partly drawn), the composite z-score is -0.939.

As for `O=C1C2C=CC(C(O)C3CC=CCC3)N(Nc3ccccc3)C2C(=O)N1c1ccccc1` (stereo not drawn), the composite z-score was 3.09.

`Cc1ccc(S[C@]2(C(=O)NC(C)C)CC(=O)N(Cc3cc(C(F)(F)F)cc(C(F)(F)F)c3)[C@@H]2c2ccc(CO)cc2)cc1` showed a composite z-score of 0.47.

`CCOC(=O)C[C@H]1[C@H](OC(=O)c2ccccc2-c2ccccc2)[C@@H](NC(=O)c2ccc3ccccc3n2)c2cc(OCCCO)ccc2N1C(=O)Cc1ccc(OC)cc1`: the composite z-score turned out to be 0.346.

`CC(C)c1ccc(NN2C(C(O)c3ccc(C#N)cc3)C=CC3C(=O)N(c4ccccc4)C(=O)C32)cc1` (stereo not drawn) returned a composite z-score of 3.36.

Regarding `CCC#CCN(Cc1ccccc1Br)[C@H](/C=C/C1CC1)[C@@H](O)Cc1ccccc1`, the composite z-score is -0.783.

Take `C=C[C@@H](OC)[C@H](OC(=O)Nc1ccc(OC)cc1)c1ccc(O)c(F)c1`: the composite z-score came out at 1.16.

Consider `C=CCC(OC(C)=O)[C@@H]1[C@@H](N(Cc2ccc(-c3cccc(C(F)(F)F)c3)o2)C(=O)c2ccc(-c3ccccc3)cc2)c2cc(OCCCO)ccc2N1C(=O)Cc1ccc2ccccc2c1` (stereo partly drawn), for which the composite z-score was found to be 0.512.

In turn, `CCOC(=O)C1=C[C@@H](c2ccccc2)N(S(=O)(=O)c2ccc(C)cc2)[C@H]1c1ccc(OC)cc1` came in with a composite z-score of 2.71.

Regarding `CS(=O)(=O)CCOC(=O)C1=CC(CCCO)=CC(c2ccc(CN3CCCC3)cc2)N(Cc2sc3ccccc3c2Cl)C=C1C(=O)OCCS(C)(=O)=O` (stereo not drawn), the composite z-score was 2.06.

In the case of `CCOC(=O)C[C@H]1[C@H](OC(=O)Cc2ccc3c(c2)OCO3)[C@@H](NC(=O)c2ccc3ccccc3n2)c2cc(OCCCO)ccc2N1C(=O)c1ccc2ccccc2n1`, the composite z-score amounted to 1.03.

As for `C=CCC(OC(C)=O)[C@@H]1[C@@H](N(Cc2ccc(-c3ccccc3)cc2)C(=O)c2ccc(-c3ccccc3)cc2)c2cc(OCCCO)ccc2N1C(=O)c1ccc2ccccc2c1` (stereo partly drawn), the composite z-score was found to be 1.17.

Take `Cc1ccc(NN2C(C(O)c3c(F)cccc3Cl)C=CC3C(=O)N(C4CCCCC4)C(=O)C32)cc1` (stereo not drawn): the composite z-score was 3.02.

With `CN(C)C(=O)[C@]1(Cc2ccccc2CN=[N+]=[N-])N=C(c2ccc(OCCCO)cc2)O[C@@H]1c1ccccc1`, the composite z-score turned out to be 3.29.

Consider `Cc1ccc(S[C@]2(C(=O)O)CC(=O)N(C3CCCCC3)[C@@H]2c2ccc(CO)cc2I)cc1`, for which the composite z-score amounted to 3.35.

Turning to `CCOC(=O)C[C@H]1[C@H](OC(=O)c2cc3ccccc3oc2=O)[C@@H](NC(=O)CC(C)C)c2cc(OCCCO)ccc2N1C(=O)c1ccc2ccccc2n1`, the composite z-score came to 1.09.

For the compound `CCOC(=O)C[C@H]1[C@H](OC(=O)c2ccc(-c3ccccc3)cc2)[C@@H](NC(=O)CC(C)C)c2cc(OCCCO)ccc2N1C(=O)c1ccc2ccccc2n1`, the composite z-score was 1.15.

`CCOC(=O)C[C@H]1[C@H](OC(=O)c2ccc(C(=O)c3ccccc3)cc2)[C@@H](NC(=O)c2ccc3ccccc3n2)c2cc(OCCCO)ccc2N1C(=O)Cc1ccc(OC)cc1` showed a composite z-score of 1.36.
